Only a sample is shown.
aSyn UTR act – Activators via SNCA 5'UTR binding, MLPCN | alpha-synuclein 5'UTR reporter, activators screen | activity score, % (tested at 7.5 µM), hits read low | hit rate 7.1% among 300,000 | AID 1814; in the data active = activity score below about -60%
* = called active by the depositor.

SMILES | aSyn UTR act
O=C(CSc1nccn1-c1ncc(C(F)(F)F)cc1Cl)c1ccc(Br)cc1 | -195*
O=C(NCc1cccs1)c1cc2c(s1)CCCC2 | -142*
Nc1ccccc1C(=O)/C=C/c1ccc2c(c1)OCO2 | -340*
COc1cc2c(cc1NC(=O)C(C)OC(=O)c1ccc(S(=O)(=O)Nc3ccccc3Cl)cc1)oc1ccccc12 (stereo not given) | -116*
CCOc1ccc(CN(C(=O)c2cc3ccccc3oc2=O)C2CCS(=O)(=O)C2)cc1 (stereo not given) | -78*
Cc1cccc2c(C(=O)N3CCN(c4ccccc4)CC3)cc(-c3ccncc3)nc12 | 94
Cc1[nH]c(N=Nc2ccccc2)nc1N=Nc1ccccc1 | 63
O=C(CCSc1ccc(Cl)cc1)N1CCOCC1 | -69*
Cc1cc(NC(=O)c2cccc(Oc3ccccc3)c2)n[nH]1 | -109*
COc1ccc(-c2cc(C(=O)N3CCCCC3)no2)cc1OC | -112*
O=C(NNc1c2ccccc2nc2ccccc12)c1ccc(O)cc1O | -79*
Cc1cc(NC(=O)CC#N)n(-c2nc3ccccc3[nH]2)n1 | -71*
O=[N+]([O-])c1cccc(C2Nc3cccc4cccc(c34)N2)c1 | -72*
C=CCSc1nn2c(=O)c3ccccc3nc2s1 | -119*
CN(c1ccc(O)cc1)S(=O)(=O)c1ccc2ccccc2c1 | -111*
Cc1ccc(/C=N/Nc2nc(Cl)c(Cl)cc2Cl)s1 | -141*
O=C(Cn1cnc2ccccc2c1=O)c1ccc(Br)cc1 | -153*
O=C(CCCc1c[nH]c2ccccc12)N1CCCCCC1 | -73*
COc1cccc(-c2nc(-c3ccc(C(=O)O)cc3)no2)c1 | -96*
CCc1ccc(CNc2ccc3c(c2)ncn3CC)cc1 | -177*
CCOC(=O)N/N=C/c1cn(Cc2ccc(Cl)cc2)c2ccccc12 | 70
O=C(CCS(=O)(=O)c1ccccc1)Nc1ccc(-c2nc3ccccc3s2)c(O)c1 | -93*
Cc1csc(N/N=C/c2ccccn2)n1 | 69
CCOc1cccc(C(=O)Nc2ccc(N3CCCC3)cc2)c1 | -66*
COC(=O)c1ccc(/C=C(\C#N)c2ccccn2)cc1 | -132*
SMILES | aSyn UTR act
Cc1cc(NC(=O)c2coc(=O)c(Br)c2)ccc1C(C)C | -75*
Clc1ccc(-c2nnc(N3CCOCC3)o2)cc1 | -71*
C(=N\Nc1nc2ccccc2[nH]1)/c1ccc2c(c1)OCO2 | -222*
CCOC(=O)c1ccc(N/C=C/C(=O)c2ccco2)cc1 | -85*
COc1cccc(C2Nc3ccccc3C(=O)N2c2ccc(F)cc2)c1O (stereo not given) | -99*
C/C(=N\NC(=O)C1CC1)c1ccc(NC(=O)c2ccc(Br)o2)cc1 | -110*
Cc1cc(C)c2c(=O)n(-c3ccccc3)[nH]c2n1 | -72*
CCOC(=O)CSc1nc2cc(C)cc(C)c2cc1C#N | -195*
c1ccc(-n2ncc3c(NC4CCCCCC4)ncnc32)cc1 | -97*
CCOc1ccc(-c2cc(C(=O)O)c3ccccc3n2)cc1 | -83*
Cc1nn(-c2ccccc2)c(/N=C/c2ccc(O)cc2)c1-c1ccccc1 | -134*
C/C(N)=C(/C#N)C(=O)CSc1nc2cc(Cl)ccc2s1 | -116*
CCC(C)/C(C)=N/NC(=O)c1ccc(CSc2nc3ccccc3s2)cc1 (stereo not given) | -156*
O=C(Cn1cnc2ccccc2c1=O)c1ccc(Cl)cc1 | -90*
N=c1oc2ccccc2cc1C(=O)Nc1ccc(F)cc1 | -154*
O=C(Nc1ccc(Br)cn1)c1ccc2ccccc2c1 | -83*
O=C(CSc1nnc2sc3ccccc3n12)c1ccco1 | -118*
O=C(NCCc1ccccc1Cl)c1ccc2nc3ccccc3c(=O)n2c1 | -100*
CCc1ccc(NC(=O)COc2ccc(F)cc2C(=O)c2cnn(-c3ccccc3)c2)cc1 | -130*
Cc1ccc(N=C/C(C(=O)C(F)(F)F)=C(\O)c2cccs2)cc1 | -89*
CC1CCN(c2ccc(C(=O)NCc3cccs3)cn2)CC1 | -106*
CCOC(=O)Nc1ccc(C(=O)/C=C/c2ccccc2)cc1 | -69*
S=C(NCCc1ccccc1)Nc1ccc(Cl)cc1 | -135*
CN(C)S(=O)(=O)c1cccc(C(=O)N=C2N=C3C=CC(Cl)=CN3Cc3ccccc32)c1 | -105*
CN(C)c1ccc(-c2noc(-c3ccccc3O)n2)cc1 | 71
SMILES | aSyn UTR act
Cc1cccc(NC(=O)c2ccc(Cl)c(S(=O)(=O)N3CCCC3)c2)n1 | -68*
Cc1ccc(/C(N)=N/OC(=O)CCCc2ccccc2)cc1 | -68*
C=CCSC1=NNC(c2ccc(C(C)(C)C)cc2)=NN1 | -89*
CCCCc1nc2cc(C(=O)N3CCCCC3C(=O)OC)ccc2o1 (stereo not given) | -98*
Cc1ccc(/C=N/NC(=O)c2cccs2)cc1[N+](=O)[O-] | -107*
O=C(N=C1N=C2C=CC=CN2Cc2ccccc21)c1ccc(S(=O)(=O)N2CCOCC2)cc1 | -143*
CCN(CC)CCCNc1nc2cc(OC)c(OC)cc2c2nc(-c3ccccc3)nn12 | -76*
O=C(CC1CCCCC1)NCc1ccccc1Cl | -107*
O=C(N/N=C\c1cc2c(cc1Cl)OCO2)c1cccs1 | -67*
CC(=O)c1ccc(OCc2cc(C(=O)N(C)CCOc3ccc(C)cc3)no2)cc1 | -170*
COc1ccc(C(=O)/C(=C\c2sccc2C)c2nc3ccccc3o2)cc1 | -68*
COc1ccnc(CSC(N)=Nc2cccc(C(F)(F)F)c2)c1 | -81*
CCN(CC)c1ccc(C(=O)OCc2cc(=O)oc3cc(O)ccc23)cc1 | 117
S=C(NCCc1ccccc1)Nc1cnc2ccccc2c1 | -115*
Cc1c(Cl)cccc1NC(=S)N=Nc1c(O)n(CN2CCOCC2)c2ccccc12 | 64
COc1ccc(N2CCN(C(=O)CSc3ncccc3-c3nc4ccccc4[nH]3)CC2)cc1 | -114*
COc1cccc(-c2cc(C(=O)N3C(C)CCCC3C)no2)c1 (stereo not given) | -147*
O=C(CN1C(=O)c2ccccc2S1(=O)=O)c1ccc2c(c1)OCCCO2 | 114
O=C(N=Nc1c(O)[nH]c2ccccc12)c1cccs1 | -74*
S=C(Nc1ccc(Br)cc1Cl)N1CCCC1 | -91*
Nc1nc(-c2ccccc2)cn1/N=C/c1ccccc1 | -138*
Nc1ccc(Oc2ccccc2-c2ccccc2)cc1 | 104
CCN(CC)CCCNc1ccc(-c2nnc(-c3ccc(OCC(C)C)cc3)o2)cn1 | 121
CCc1ccc(CCC(=O)Nc2ccc(Cl)cc2)o1 | -67*
CCCC(=O)NC(c1ccc(C(C)C)cc1)c1ccc2cccnc2c1O (stereo not given) | 83
SMILES | aSyn UTR act
O=[N+]([O-])c1cccc(-c2nnc(-c3ccccc3)o2)c1 | 68
O=c1c(Br)c(NCc2ccccc2)cnn1-c1ccc(F)cc1 | -68*
CC(C)C(=O)Nc1cccc(NC(=S)NC(=O)c2cccs2)c1 | -126*
CCCOc1ccc(-c2c(=O)n(OCC(=O)OCC)c3ccccc3[n+]2[O-])cc1 | -88*
COc1ccccc1C(=O)NC(=Nc1nc2ccccc2o1)NC(=O)c1ccccc1OC | -92*
O=C(COC(=O)c1cc2ccccc2oc1=O)Nc1ccc(F)cc1F | -169*
O=C(Nc1cccnc1Cl)c1cc(-c2ccc(F)cc2)on1 | -74*
O=c1oc(/C=C/c2ccccc2)nc2sc3c(c12)CCC3 | -212*
c1ccc(C2=NN(c3ccccc3)CC2)cc1 | -157*
CC(C)CC(=O)Nc1ccc2oc(-c3cccnc3)nc2c1 | -120*
COc1cccc(NC(=O)c2ccc3nc(C)sc3c2)c1 | -239*

Screening results (PubChem BioAssay)
